aSyn 5UTR act: Activators via SNCA 5'UTR binding, MLPCN; alpha-synuclein 5'UTR reporter, activators screen; AID 1814; activity score, % (tested at 7.5 µM), hits read low; hit rate 7.1% among 300,000; in the data active = activity score below about -60%
Of the large screens only hits and unclear results are named; the others gave an inactive call. The list is a sample of the results.

COc1ccc(/C(N)=N/OC(=O)CSc2ccccc2)cc1	aSyn 5UTR act -162
Cc1ccc(NC(=O)CSc2ccc(C(N)=O)cc2[N+](=O)[O-])cc1	aSyn 5UTR act -67
CCc1cc2c(C)ccc(C)c2nc1SCC(=O)Nc1cc(C)on1	none
CC(=O)N1CCC(=NNc2nc3ccccc3s2)CC1	aSyn 5UTR act -215
Cc1cc(C)c2ccc(N)nc2c1O	none
COC(=O)C(C(=O)OC)c1ccc(NC(=O)c2cccc(Cl)c2)cc1	aSyn 5UTR act -90
Cc1cc(=O)[nH]c(N=N/C(=N/Nc2ccc(O)cc2)c2ccccc2)n1	aSyn 5UTR act -100
CSc1ccc(C2c3[nH]c4ccccc4c3CCN2C(=O)c2cc(C)n(C)n2)cc1 (configuration not stated)	aSyn 5UTR act -287
CC(C)(C)C(=O)O/N=C(\N)c1ccc(-c2csnn2)cc1	aSyn 5UTR act -131
O=C(Nc1cccnc1)c1ccc([N+](=O)[O-])o1	aSyn 5UTR act -202
O=C(NCc1ccc2c(c1)OCO2)c1ccccc1Cl	aSyn 5UTR act -100
CC(C)CN(C(=O)c1ccc(=O)n(C)n1)c1nc2ccccc2s1	aSyn 5UTR act -109.3
CCc1c(C)nc2cc(-c3cccc(Br)c3)[nH]n2c1=O	aSyn 5UTR act -199.0
C/C(=N\Nc1nc(C(C)(C)C)cs1)c1ccc(O)cc1	aSyn 5UTR act -107.3
c1c2c(cc3sc(N4CCOCC4)nc13)OCCO2	none
COc1cc(C(=O)N/N=C/c2cn(Cc3cccc(F)c3)c3ccccc23)ccc1O	none
O=C(Nc1ccc2oc(-c3cccnc3)nc2c1)c1ccc(Br)o1	aSyn 5UTR act -113
O=C(N/N=C/c1cccs1)c1cccc(NC(=O)c2ccc(Cl)cc2)c1	none
Cc1ccc(NC(=O)Nc2cccc(F)c2)nc1	aSyn 5UTR act -176
COc1ccc(C(=O)Nc2ccc(C3CC3(Cl)Cl)cc2)cc1 (configuration not stated)	aSyn 5UTR act -95.1
O=S(=O)(c1ccc(Cl)cc1)N1CCN(Cc2ccc(O)c3ncccc23)CC1	none
CC(=O)Cc1nsc(NC(=O)c2cccs2)n1	aSyn 5UTR act -67
CN(C)/C=C1\Oc2ccc3ccccc3c2C1=O	aSyn 5UTR act -116
CCOCc1nnc(NC(=O)c2ccc(OC)cc2)s1	aSyn 5UTR act -73
Cc1ccc(/C(N)=N/OC(=O)CSc2ccccc2)cc1	aSyn 5UTR act -185
CC(C)(C)CC(=O)Nc1ccc(-c2cn3cccnc3n2)cc1	aSyn 5UTR act -80.0
Cc1csc(NC(=O)CSc2nsc(SCC(=O)Nc3nc(C)cs3)c2C#N)n1	aSyn 5UTR act -210
NC(=O)CCCn1c(C(=O)c2cc(Cl)c(N)c(Cl)c2)c2ccc([N+](=O)[O-])cc2[n+]1[O-]	none
c1ccc(-c2nc(-c3cccnc3)cs2)cc1	aSyn 5UTR act -108.6
c1ccc(CSc2ccc(-c3ccccn3)nn2)nc1	aSyn 5UTR act -62
c1ccc(C2=Nc3ccccc3SC2c2nc3ccccc3[nH]2)cc1 (configuration not stated)	aSyn 5UTR act -249.8
C/C(=C\c1ccccc1)C(=O)Nc1cc(C)on1	aSyn 5UTR act -161.0
CC1CCc2c(sc(/N=C/N(C)C)c2C#N)C1 (configuration not stated)	aSyn 5UTR act -80
CN(CC(=O)Nc1ccc(Cl)c(S(=O)(=O)N(C)C)c1)Cc1ccccc1	aSyn 5UTR act -109.3
COc1ccc(CNc2ccc([N+](=O)[O-])cn2)cc1	aSyn 5UTR act -137
COc1ccc(NC(=O)c2cc3c([nH]c4ccccc43)c(C)n2)cc1	aSyn 5UTR act -84.2
Brc1ccc(-c2csc(/N=C/N3CCOCC3)n2)cc1	aSyn 5UTR act -90.0
c1ccc2[nH]c(CSc3nccs3)nc2c1	aSyn 5UTR act -79.2
Fc1cccc(Cl)c1CSc1ccc(-c2cccnc2)nn1	aSyn 5UTR act -79.5
COc1cccc2cc(-c3nc(-c4cccs4)cs3)c(=O)oc12	aSyn 5UTR act -174
Cc1ccc(NC(=O)c2ccc3snnc3c2)cc1	aSyn 5UTR act -226.5
CCOC(=O)c1ccc(N2CN(CC)CNC2=S)cc1	none
COc1ccc(Oc2ccc(-c3ccn[nH]3)cc2)cc1	aSyn 5UTR act -76
Cc1ccc(-c2onc3ccc(C4OCCO4)cc23)cc1	aSyn 5UTR act -100.5
S=C(Nc1ccc2[nH]ccc2c1)NC1CCCCC1	aSyn 5UTR act -105
CCC(=O)Nc1nc(-c2ccc3c(c2)CC(C)N3S(C)(=O)=O)cs1 (configuration not stated)	aSyn 5UTR act -70
ClC1=C(Cl)C(Cl)=C(Cl)C1=C/C=C/c1ccccc1	none
CCOC(=O)c1csc(NC(=O)c2ccc3c(c2)OCCO3)n1	aSyn 5UTR act -79
CC1CCN(c2nc3ccc(C(=O)N4CCN(Cc5ccccc5)CC4)cc3s2)CC1	aSyn 5UTR act -137
CCOc1ccc(NC(=O)C(=S)NC2CCCCC2)cc1	aSyn 5UTR act -192.2
Cc1ccc(OC(=O)c2ccc3nc(C)sc3c2)cc1	aSyn 5UTR act -76.1
O=C(NC(=S)Nc1ccccc1F)C1CCCCC1	aSyn 5UTR act -88
O=C(/C=C/N1CCOCC1)c1coc2ccccc12	aSyn 5UTR act -104.2
O=C(Nc1ccc(CN2CCOCC2)cc1)c1cc2ccccn2n1	none
CCN1CCN(c2nc3sc4c(c3c3ncnn23)CC(C)CC4)CC1 (configuration not stated)	aSyn 5UTR act -63.9
C=CCNc1ncnc2c1cnn2-c1cccc(C)c1	aSyn 5UTR act -133
O=C(Nc1ccc2ccccc2n1)c1ccccc1Br	aSyn 5UTR act -146
CC(=O)c1ccc(NC(=O)c2ccc(C)c(Br)c2)cc1	aSyn 5UTR act -125.5
COC(=O)c1ccc(N2CCN(C)CC2)c(NC(=O)COc2ccc(OC)cc2)c1	aSyn 5UTR act -68
CC(C)(C)c1ccc(Oc2ccc(N)cn2)cc1	none
CCC(=O)N/C(N)=N/c1nc(C)c2cc(OC)ccc2n1	aSyn 5UTR act -106.5
O=c1c(-c2ccc(F)cc2)coc2cc(O)ccc12	aSyn 5UTR act -94
CC(C)c1ccc(CNc2ncccn2)cc1	aSyn 5UTR act -127.7
O=C(Nc1ccccc1)Nc1ccc(F)cc1F	aSyn 5UTR act -115
COc1ccc(C(=O)Nc2ccc3nc(C)sc3c2)cc1OC	aSyn 5UTR act -101.0
O=C(O)CC/C(=N/NC(=O)c1cccs1)c1ccccc1	aSyn 5UTR act -167
CCOC(=O)/C(C#N)=C/c1cc(C)n(-c2ccc(C)cc2)c1C	aSyn 5UTR act -130
N#C/C(=C/Nc1ccccc1)c1ccsc1	aSyn 5UTR act -78.7
N#C/C(=C/c1ccc(N2CCCCCC2)o1)c1cccc(F)c1	aSyn 5UTR act -286
Cc1cc2nc(N)sc2cc1C	aSyn 5UTR act -64
COc1ccc2c(=O)c(-c3ccc(OC)c(OC)c3)coc2c1	aSyn 5UTR act -97
Clc1ccc(-c2cc(CSc3ccccc3)on2)cc1	aSyn 5UTR act -180.8
Cc1ccc(N2CCN(C(=O)c3cn(CC4CCCCC4)nn3)C(C)C2)cc1 (configuration not stated)	aSyn 5UTR act -154
O=C(NCc1csc(-c2cccs2)n1)C1CCCCC1	aSyn 5UTR act -67
Cc1ccc(O)c(-c2cc(-c3ccccc3[N+](=O)[O-])[nH]n2)c1	aSyn 5UTR act -95
COc1ccc(C(=O)NC2=Nc3ccccc3N=C(C)C2c2ccccc2)cc1 (configuration not stated)	aSyn 5UTR act -227.6
O=C(/C=C/c1c(F)cccc1Cl)Nc1ncccn1	aSyn 5UTR act -228
CCc1ccc(O)c(N=Cc2cccc(C)c2O)c1	aSyn 5UTR act -131.1
O=C(CSC(=S)N1CCOCC1)Nc1nc(=O)c2ccccc2s1	aSyn 5UTR act -85
Cc1ccc(-n2nc3c([n+]2[O-])CCc2c-3no[n+]2[O-])cc1	aSyn 5UTR act -140.5
CC1(C)CC(=O)C(N=Nc2ccc(-c3ccccc3)cc2)=C(O)C1	aSyn 5UTR act -83.6
Cc1occc1C(=O)N/N=C/C(Br)=C/c1ccccc1	aSyn 5UTR act -219
